Source: PubChem BioAssay AID624330 (Southern Research Specialized Biocontainment Screening …, 2012)
Hit rate of the full screen: of about 340,000 compounds, about 2,100 (0.62%) were called active.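 Rule for the calls: active = first-screen hits whose inhibition reached a set limit at any dose in the follow-up dose series; inconclusive = inhibition above the set first-screen limit but never retested; inactive = the rest.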 The list is a sample of the results. Entries with a potency or affinity are not part of this list.

molecular target: Rac GTPase-activating protein 1 (Homo sapiens) (UniProt Q9H0H5); assay: blockers of MgcRacGAP-driven Rac1 GTP hydrolysis – biochemical, ADP Hunter fluorescence, primary and confirmatory, confirmation (AID 624330); settings: MgcRacGAP-stimulated Rac1 GTP hydrolysis, at 30 µM, stronger effect = higher value, GST-tagged Rac1 F28L mutant substrate;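 note: fluorescence reports GDP produced by GAP-driven GTP hydrolysis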
Sequence (Q9H0H5 whole entry, looked up): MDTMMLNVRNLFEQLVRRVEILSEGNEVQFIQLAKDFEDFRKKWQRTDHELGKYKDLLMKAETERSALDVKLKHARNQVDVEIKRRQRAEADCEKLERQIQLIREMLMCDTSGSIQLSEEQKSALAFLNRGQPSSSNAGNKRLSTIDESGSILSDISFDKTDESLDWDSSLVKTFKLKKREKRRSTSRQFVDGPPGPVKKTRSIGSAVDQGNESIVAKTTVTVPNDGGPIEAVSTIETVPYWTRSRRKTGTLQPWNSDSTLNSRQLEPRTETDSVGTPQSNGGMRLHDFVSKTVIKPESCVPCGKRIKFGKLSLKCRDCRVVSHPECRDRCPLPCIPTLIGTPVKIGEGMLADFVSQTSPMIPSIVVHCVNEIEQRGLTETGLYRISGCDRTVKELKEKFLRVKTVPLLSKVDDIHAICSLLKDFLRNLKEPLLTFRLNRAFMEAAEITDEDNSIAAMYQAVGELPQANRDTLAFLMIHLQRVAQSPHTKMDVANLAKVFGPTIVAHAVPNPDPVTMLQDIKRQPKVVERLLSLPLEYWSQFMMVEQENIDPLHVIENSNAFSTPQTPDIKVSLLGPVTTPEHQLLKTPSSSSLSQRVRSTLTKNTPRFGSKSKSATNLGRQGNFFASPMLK

inhibition, inactive:
Cn1c(SCC(=O)NCc2cccs2)nnc1-c1ccncc1 5.96%, O=C(NCc1cc(C(F)(F)F)ccc1Cl)c1cccc2c1C(=O)c1ccc(N3CCCCC3)cc1S2(=O)=O 5.32%, COC(=O)C1CC2=C(CCCC2=O)NC1=O (configuration not stated) 5.59%, COc1ccc(O)c(-c2cc(-c3cccc(Br)c3)n[nH]2)c1 10.7%, COc1ccc(NC(=O)C2CCN(C(=O)Cc3ccccc3)CC2)c(OC)c1 8.8%, C/C(=N\NS(C)(=O)=O)c1ccc(C)cc1 5.59%, Cc1cccc(C(=O)Nc2ccc(C(=O)N/N=C/c3ccco3)cc2)c1 1.6%, CN(Cc1ccc(Cl)cc1Cl)C(=O)C1CSC2(C)CCC(=O)N12 (configuration not stated) 7.87%, O=S(=O)(/N=C(/Nc1nccs1)c1ccc(F)cc1)c1ccccc1 -7.34%, COc1cccc(OC)c1OCCCCN1CCCCC1 19.4%, COc1cccc(OC)c1OCCN1CCCC1 -3.59%, Cc1cccc(C)c1OCCCN1CCOCC1 9.47%, COc1cccc(OC)c1OCCCCCCN1CCN(C)CC1 4.56%, O=[N+]([O-])c1ccc(/C=N\N2CCN(Cc3ccccc3Cl)CC2)cc1 10%, CC(=O)N1c2ccc(S(=O)(=O)NCCC(=O)NC3CCC(C)CC3)cc2CC1C (configuration not stated) 6.14%, O=C(CSCC(=O)OCC(=O)c1ccc(Br)cc1)Nc1ccc(Br)cc1 2.71%, C=CCn1c(C)cc(C(=O)COC(=O)CCc2cc(OC)c(OC)c(OC)c2)c1C 1.52%, COc1ccccc1NS(=O)(=O)c1ccc(C(=O)NCC(c2ccco2)N2CCCCC2)cc1 (configuration not stated) -5.8%, Cc1cc(C)c(OCCN(C)Cc2ccccc2)c(Br)c1 9.5%, Cc1ccc(Cl)c(OCCCCN(C)Cc2ccccc2)c1 26.2%, Cc1cc(C)c(C)c(OCCCCN(C)Cc2ccccc2)c1 26.2%, Cc1ccc(C(C)C)c(OCCCN(C)Cc2ccccc2)c1 13%, COc1ccc(-c2c[n+]3c4n2CCCCC4=C(c2ccccc2)C3)cc1 8.53%, CCOC(=O)C1CCN(C(=O)CN2C(=O)c3cccnc3Oc3ccccc32)CC1 6.53%, COc1ccc(NC(=O)CCNS(=O)(=O)c2ccc3c(c2)CC(C)N3C(=O)C2CC2)cc1 (configuration not stated) 8.6%, COc1ccc(-c2cc(C(=O)N(C)Cc3ccc(F)cc3)c3ccccc3n2)cc1OC 9.06%, CCSc1nnc([C@H](Cc2c[nH]c3ccccc23)NC(=O)OC(C)(C)C)o1 5.34%, COc1ccc(NC(=O)CCC(=O)c2cccs2)cc1Cl 1.13%, Cc1ccc(NCCC(=O)c2cccs2)cc1Cl -0.47%, Cc1ccc(OC(=O)C(F)(F)F)c2c1NCCC2 22.1%, O=C1CCNc2c(Cl)cc(Cl)cc21 -0.57%, COCc1[nH][nH]c(=O)c1C=Nc1ccc(Cl)cc1 8.52%, Cc1ccc(N(CC(=O)Nc2ccccc2-c2ccccc2)S(=O)(=O)c2ccccc2)cc1 1.42%, COc1ccc(O)c(/C=N/N=C2/C(=O)Nc3ccccc32)c1 10.2%, O=C1Nc2ccccc2/C1=N/N=C/c1cccc(O)c1 -0.92%, C#CCOCCOCCOCCNc1nc(N2CCN(C(=O)[C@H](Cc3ccc(O)cc3)n3cc([C@@H](N)C(C)CC)nn3)CC2)nc(N2CCN(C(=O)[C@H](Cc3cc4ccccc4[nH]3)n3cc([C@@H](N)C(C)CC)nn3)CC2)n1 (some centres not stated) 7.82%, O=C(Nc1ccccc1)c1ccc2nc(-c3ccco3)c(-c3ccco3)nc2c1 14.3%, O=C(c1ccccc1)c1ccc2nc(-c3ccco3)c(-c3ccco3)nc2c1 25.8%, CCc1cccc(C)c1NC(=O)c1cccc(N(C)C)c1 23.8%, CCCCCCCCC1=NCCc2c1[nH]c1ccccc21 12.8%, Cc1cc(=O)[nH]c2cc(O)ccc12 5.17%, CCOCCc1nnc(NC(=O)Cc2c(F)cccc2Cl)s1 -4.41%, NC(=O)c1ncn([C@@H]2O[C@H](CNCc3ccccc3OCc3ccc(Cl)cc3Cl)[C@@H](O)[C@H]2O)n1 -6.96%, O=C(NCc1cccs1)c1ccc2c(c1)OCCO2 -0.21%, COc1ccc(C(=O)CCNc2ccc3c(c2)OCCO3)cc1 38.5%, O=C(Cc1ccccc1[N+](=O)[O-])Nc1ccc2c(c1)OCCO2 2.24%, Cc1ccc(S(=O)(=O)NCc2ccco2)cc1C 0.0567%, Cc1ccc(Nc2nc(N)c([N+](=O)[O-])c(NCc3ccco3)n2)cc1C 2.81%, CCOc1ccc(Br)cc1CNc1ccc2c(c1)OCCO2 24.3%, O=C(O)CCNc1ccc2c(c1)OCCO2 19.4%, O=C(NCc1cccs1)Nc1ccc2c(c1)OCO2 -0.17%, CCCn1c(=O)[nH]c(=O)c2c1nc(-c1ccc3c(c1)OCCO3)n2CCN1CCOCC1 10.3%, O=S(=O)(c1ccccc1)N(Cc1ccccn1)Cc1ccccn1 3.72%, C/C=C(\C)C(=O)OC(C)(C)[C@H]1Cc2cc3ccc(=O)oc3cc2O1 7.55%, CCC(c1nnc(SCC(=O)Nc2cc(Cl)ccc2C#N)n1C1CCCCC1)N(C)C (configuration not stated) 5.01%, CCc1ccc(-c2cc(C(=O)O)c3ccccc3n2)s1 -3.07%, CCCN(CCC)CCCNC(=O)c1cc2c(=O)[nH]c3ccccc3c2s1 23.4%, O=C(Cc1ccc(Cl)cc1)SCc1ccccc1 4.82%, O=C(NNC(=O)c1cc([N+](=O)[O-])ccc1Cl)c1cccnc1 3.49%, O=c1[nH]c2ccc(S(=O)(=O)Nc3ccc(Br)cc3)cc2[nH]1 0.44%, Cc1cccc(NCc2ccccc2O)c1 13.2%, Cc1ccc(NCC(O)C(O)C(O)CO)cc1C (configuration not stated) 9.4%, Cc1ccc(NCc2ccccc2O)cc1 19.1%, Cc1ccc(NCCC#N)cc1C -10%, COc1ccc(C(CCc2ccc(C)o2)NC(=O)Nc2ccc(OC)cc2OC)cc1 (configuration not stated) 0.8%, C/C=C(\C)C(=O)NCCN1C2=NC[C@@H](Cc3ccccc3)N2C[C@@H]1Cc1ccc(OC)cc1 5.16%, Cc1ccc(O)c(/C=N/NC(=O)Cc2ccc(Cl)cc2)c1 -8.7%, COC(=O)C1=C(C)N(Cc2ccccc2)C(=O)N[C@H]1CCc1ccccc1 8.96%, CCOC(=O)C1CCCN(C2=NC(=O)/C(=C/c3ccc(OC)cc3)S2)C1 (configuration not stated) 8.26%, COc1ccccc1/C=C1\SC(N2CCC(C)CC2)=NC1=O 8.78%, COc1cccc(/C=C2\SC(N3CCCC(C)C3)=NC2=O)c1OC (configuration not stated) 10.3%, CCOC(=O)C1CCN(C2=NC(=O)/C(=C/c3ccc(OC)c(OC)c3)S2)CC1 12.3%, CC1CCN(C2=NC(=O)/C(=C/c3cccc(O)c3)S2)CC1 3.71%, CCOC(=O)C1CCCN(C2=NC(=O)/C(=C/c3ccc(OC)c(OC)c3)S2)C1 (configuration not stated) 7.19%, CCOC(=O)C1CCN(C2=NC(=O)/C(=C/c3ccc(Cl)cc3)S2)CC1 7.83%, COc1ccc(OC)c(/C=C2\SC(N3CCCC(C)C3)=NC2=O)c1 (configuration not stated) 2.99%, CSCCC(=O)N1C(C)CCCC1C(=O)O (configuration not stated) 8.45%, COc1ccccc1-n1c(C)cc(/C=C2\C(=N)N3N=C(CC(=O)N4CCOCC4)SC3=NC2=O)c1C 13.5%, CCCN(CC(=O)Nc1ccccc1C)C(=O)Cc1cccs1 9.22%, COC(=O)C1=C(CS(=O)(=O)c2ccc(Cl)cc2)NC(=O)NC1c1ccc(O)c(OC)c1 (configuration not stated) 0.39%, CC(C)(C)NC(=S)NNC(=O)c1ccc2ncccc2c1 4.55%, O=C(NN=C1CCC(=NNC(=O)c2ccccn2)CC1)c1ccccn1 10.4%, CCOc1ccc(/C=C2\SC(N3CCCCC3)=NC2=O)cc1 10.3%, CCOC(=O)C1CCCN(C2=NC(=O)/C(=C/c3ccc(N(C)C)cc3)S2)C1 (configuration not stated) 3.86%, Cc1ccsc1/C=N/NC(=O)C(O)c1ccccc1 (configuration not stated) 8.51%, S=C(NCc1ccco1)Nc1ccccc1 3.49%, CCN(CC)S(=O)(=O)c1cccc(NC(=O)COC(=O)c2n[nH]c(=O)c3ccccc23)c1 4.21%, COc1cc(CNc2ccc(N3CCCC3)cc2)ccc1OCc1ccccc1F 19.3%, COc1ccccc1C(=O)Nc1ccc(N2CCCCC2)cc1 16.2%, COc1cccc(CNC2CCCCCCC2)c1OC 20.3%, COc1cccc(CNc2ccc(F)c(Cl)c2)c1OC 6.64%, COc1cccc(OC)c1C(=O)Nc1ccc(N2CCCC2)cc1 19%, COc1cccc(CNc2ccc(S(N)(=O)=O)cc2)c1OC -0.0267%, COc1ccc(CC(=O)Nc2cc(Cl)ccc2C(=O)O)cc1 11%, O=C(CSc1nc2cc(Cl)ccc2s1)c1ccco1 9.01%, COc1ccc(N2CCN(C(=O)c3ccccc3N(C)S(=O)(=O)c3ccc(C)cc3)CC2)cc1 30.1%, O=C(O)c1cnc(-c2ccccc2)nc1Oc1ccccc1 4.36%
